In PubChem BioAssay (NCI):
“And” between values parts separate entries of the source, which are not always exact repeats. Identical values can stand only once. About 83,000 compounds went through this panel and 20% of them were active in at least one assay; those are over-represented in the sample as a whole.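 Cells were grown in 96-well plates and exposed to the test compound at a single concentration for 48 hours; results are reported as percent growth, with values below 10 considered active.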 The source made the active and inactive calls.

The molecules below were run on MDA-MB-468 breast (assay: NCI-60 one-dose screen, 48 h (100 = growth as untreated, 0 = no growth, -100 = all killed)). Conditions: 10 µM unless noted.

SMILES	growth
CC(=O)c1ccccc1O	101% (inactive) and 103% (inactive) and 108% (inactive)
CC(=O)n1nc(C(=O)OC(C)(C)C)c2cc(F)c(F)cc21	97.4% (inactive)
CCCCCc1ccc(C)cc1OC(=O)CCl	110% (inactive)
CCC(N)(C(=O)O)c1ccc(F)cc1 (stereo not given)	105% (inactive)
O=C(O)c1cc(N=Nc2ccc(-c3ccc(N=Nc4c(S(=O)(=O)O)cc5ccc(Nc6ccccc6)cc5c4O)cc3)cc2)ccc1O	124% (inactive)
